# Assay results from the supplement of paper PMC6555819.
# Tests used:
# Assay in all cases: PBM binding z-score (relative to random genomic background probes); higher = stronger binding; sequences stand for … in GC…GCGATTGACAGCGTAGAATGAAGG
# [1] = test system: RARb homodimer (NR concentration 270 nM)
# Procedure, shortened: (§1)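 Scanned fluorescence from custom Agilent 4×180K protein-binding microarrays was regression-normalized. Binding z-scores use random background probes as reference. Ligand-free nuclear receptor dimers were incubated on the arrays for 1 h and detected with antibodies against each partner (one per run).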
# [2] = test system: RARg:RXRa (NR concentration 270 nM, RXRa partner concentration 90 nM)
# Procedure, shortened: as §1
# [3] = test system: RARg homodimer (NR concentration 270 nM)
# Procedure, shortened: as §1
# [4] = test system: RXRa DBDmut IVT, anti-RXR (DBD mutation: RXRa K156A/R161A, NR concentration 90 nM)
# Procedure, shortened: as §1
# [5] = test system: RXRa homodimer (NR concentration 180 nM)
# Procedure, shortened: as §1
# [6] = test system: THRa:RXRa (NR concentration 90 nM, RXRa partner concentration 90 nM)
# Procedure, shortened: as §1
# [7] = test system: THRa homodimer (NR concentration 90 nM)
# Procedure, shortened: as §1
# [8] = test system: VDR:RXRa (NR concentration 270 nM, RXRa partner concentration 90 nM)
# Procedure, shortened: as §1
# [9] = test system: VDR homodimer (NR concentration 270 nM)
# Procedure, shortened: as §1
Sequence,PBM binding z-score [1],PBM binding z-score [2],PBM binding z-score [3],PBM binding z-score [4],PBM binding z-score [5],PBM binding z-score [6],PBM binding z-score [7],PBM binding z-score [8],PBM binding z-score [9]
AGAATGAGGTTACCATAGATCAGGGAAACGCTTG,0.58,1.89,1.72,1.13,2.38,2.59,0.611,0.941,0.117
AGTCAAAGTTCAGGACGAGGTAACGAAAAGCACG,2.94,4.74,4.62,2.71,3.34,3.75,1.77,2.95,2.11
CAGCCTAGGTCAGGGCCGGTATAGGAGGAACGTT,2.41,3.04,3.86,-0.785,1.56,1.88,0.2,0.178,-0.454
TTACCCAGGTGAAAGGTCGTTGATGCACGCCTTG,2.56,3.48,1.53,0.677,4.51,3.2,1.26,3.08,1.66
GCTAGCAGGCCAATTGGGTCACTCAATGACGGGC,1.94,1.01,1.15,-0.58,0.841,1.66,0.0976,0.89,-0.328
TTACCAAGGTGAAAGGGCGTTGATGCACGCCTTG,1.2,1.59,0.688,-0.264,2.14,1.99,0.369,0.61,0.227
CGTCAAAGTTCTACTAAGGTAACGTAAAGCACGC,0.428,0.172,0.53,0.53,0.138,3.7,1.49,0.34,0.165
ACTAGCAGGCCGAGTTTGGGTCACTCAAACAAAG,1.65,1.04,0.63,-0.134,0.562,2.17,0.853,0.459,0.396
TTTGCTAGGTCAGTTGGTCAGCTAACGAGCTGCC,2.57,2.76,3.54,0.279,0.82,1.42,0.0567,0.134,-0.505
CCTATCAGTTGACCATAAGGGCAACCGAAGCTCG,1.93,1.48,1.03,0.139,0.916,1.98,1.26,0.912,0.554
TTACCAAGTTGAGCTGAGGTCGTTGATCCAACTC,0.944,0.311,0.0622,0.245,0.839,4.34,1.77,2.7,2.04
TCTGCTAGGTCCACGATGGTCAGCTAATCTGCTA,-0.207,-0.213,-0.0544,0.651,-0.333,-0.32,-0.873,-0.304,-0.326
TTTTGTAGATCAACAGGAGGTTAAGAAAGATCGA,0.787,1.04,0.47,-0.291,1.23,1.23,0.167,0.859,0.336
CCAGACAGGTCAAAGGTAACTCAGTCTGGTACGC,3.43,5.62,4.75,2.47,6.86,3.06,0.0861,3.86,0.986
CCTATTGGGCCACGAAAGGTCATTGATTCAGTGA,4.4,4.95,4.66,0.751,5.29,4.08,0.834,4.16,2.26
CAAGACAGGTGAGAAGGTAACTCAGCCTCGATTA,0.607,0.784,0.824,-0.536,0.481,0.413,0.475,-0.155,-0.249
CCATACGGGTCAAGGTTATAGCACGGGTGGTACG,3.43,4.7,4.33,0.452,4.65,2.85,0.691,3.11,1.15
CCGACTGGGGCATAAGGTTACCGTAAGCCAGCCC,1.83,2.05,1.06,-0.367,1.34,2.26,1.13,0.108,-0.402

Sequence,PBM binding z-score [1],PBM binding z-score [2],PBM binding z-score [3],PBM binding z-score [4],PBM binding z-score [5],PBM binding z-score [6],PBM binding z-score [7],PBM binding z-score [8],PBM binding z-score [9]
CCTGCTAGGTCATGGTAAGCTAATCTACAGTATG,2.79,3.8,4.48,1.84,2.62,2.98,1.22,1.49,-0.214
GGAACGAGGGCAGTCGAGTTGATAGCATGGCGAT,0.327,0.643,1.18,1.1,0.35,1.52,-0.895,1.22,1.02
TCTATTAGTTGATTAGGGCACCCGAAACAGCGGA,0.537,0.623,0.797,1.22,0.445,0.654,0.582,0.698,0.203
AGTAGTTGGTCAGCTGAGGTCACACACAATTCGG,4.45,4.21,4.62,1.36,4.2,4.88,5,4.43,3.98
ATATGTAGGTCACATCCGGGTCATTCAGGCTATG,4.84,6.67,5.7,2.15,5.28,4.65,2.94,6.03,3.78
CCTAGCAGGCTAATCTGGGTCACTCAAGGCTTGA,1.8,0.393,0.769,0.246,0.687,3.19,0.623,0.385,0.114
CAAACTAGGTCAAGAGGTCGAAGTCCGCTTCCCG,4.4,6.21,5.88,1.72,5.59,3.34,1.01,4.04,2.2
CCGAGTAGGTTATGGGGCATTCAAGCAACGGTGA,0.855,0.557,0.579,0.355,0.617,0.205,0.0762,-0.183,0.0962
CAAACTAGGTCAAAGAGGTCAAAGTCCGTGCGTA,5.27,6.66,6.81,3.24,7.15,4.4,2.33,7.75,6.65
CCTTATGGGTCAAGGTTATAGCACGGGTGGTACG,2.91,4.01,4.26,0.11,3.78,2.22,0.64,2.45,1
ATATGTATGTTAAGGGTCATTCAGGTTGGTTCGC,3.82,3.82,2.66,2.29,4.3,3.36,1.54,5.25,3.48
CCGACTGGGGAAAGGTTACCATAACGCACAGCCA,1.86,1.66,0.984,-0.493,2.28,1.13,-0.224,0.901,-0.242
CCTACTGGGCTATTCAGAGGTCATTGATCATATG,3.63,3.55,2.52,1.07,3.56,3.16,1.28,3.57,3.02
GGAACGAGGGCATTCCAGTTGATAGCATGGCGAT,0.706,1.1,1.38,3.25,0.797,3.1,-0.0583,2,2.61
AGTCAGAGTTCACTAGGTAACGTAAGATTCAGCT,2.83,4.11,4.7,4.73,3.63,1.85,0.172,4.82,5.65
TAGCCTAGGTCAGATCGGGCCTGTATACGCTATA,1.97,2.53,3.21,-0.396,1.29,2.64,-0.216,0.0712,-0.157
ACGAGTTGGTCAGCTGAGGTCACACACAATTCGG,4.17,4.17,4.27,1.82,4,4.77,4.97,4.62,4.4
ATCGAAAGGTCGAGGTGCGTATAGAGAAAGGGAA,2.47,4.3,4.33,0.96,4.37,1.77,-0.562,2.16,0.304
